Calls of active or inactive are those of the source. Calls follow the shape of the dose curve; as a rule, active = well fitted activation curve with a large enough effect; inconclusive = small, poorly fitted or top-dose-only effect; inactive = no such curve, though single readings can be large or run the other way.

Chain of Cytochrome P450 3A4 (Homo sapiens) (P08684 whole entry, looked up): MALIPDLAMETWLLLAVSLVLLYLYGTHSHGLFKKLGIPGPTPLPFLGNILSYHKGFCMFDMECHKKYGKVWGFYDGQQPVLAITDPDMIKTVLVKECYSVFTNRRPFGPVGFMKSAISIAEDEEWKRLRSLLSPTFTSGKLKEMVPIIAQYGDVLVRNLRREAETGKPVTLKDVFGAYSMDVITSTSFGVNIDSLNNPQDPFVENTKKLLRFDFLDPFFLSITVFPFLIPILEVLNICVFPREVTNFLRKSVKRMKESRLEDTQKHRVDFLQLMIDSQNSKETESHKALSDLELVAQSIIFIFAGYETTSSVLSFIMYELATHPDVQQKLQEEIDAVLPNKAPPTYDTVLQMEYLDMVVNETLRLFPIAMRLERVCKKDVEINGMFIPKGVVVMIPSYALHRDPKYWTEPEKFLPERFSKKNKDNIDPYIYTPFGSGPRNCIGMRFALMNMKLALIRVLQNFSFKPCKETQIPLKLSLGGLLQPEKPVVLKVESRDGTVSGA

This assay deals with Cytochrome P450 3A4 (Homo sapiens) (UniProt P08684). Put plainly: qHTS Assay for Activators of Cytochrome P450 3A4 (AID 885). Also: nearly all actives have a fitted effect of over 65% in size. The note with it: recombinant CYP3A4, Luciferin-PPXE luminescence, 60 min; series mostly up to 57.1 µM; activity change, positive = activation: at the top concentration. In a few lines:
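Activators are scored by enhanced luminescence from CYP3A4 conversion of luciferin-PPXE (25uM, equal to KM) to luciferin, after 60 min at RT with an NADPH-regenerating system.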
Turning to `O=C(/C=C/C=C/c1ccc2c(c1)OCO2)N1CCCCC1`, the “activity change, positive = activation” value was -82.9% (inactive). On to `CC(C)C[C@H](NC(=O)[C@@H]1O[C@H]1C(=O)O)C(=O)NCCCCN=C(N)N`, for which the “activity change, positive = activation” value was -37.4% (inactive). `C[C@]1(C2CCCC2)Cc2cc(OCC(=O)O)c(Cl)c(Cl)c2C1=O`: the “activity change, positive = activation” value is -52.5% (inactive).

For the origin of these results see PubChem BioAssay (NCATS).
